In all, about 360,000 compounds went through this assay and about 9,100 (2.5%) were called active. Roughly 4% stayed inconclusive and do not appear here. No stated cut-off is given here; in the data, active means max response below about -50%; inconclusive means no clear call, values can overlap the other calls; inactive means above that. Only a selection was taken, and actives are over-represented in it overall.
target: D(3) dopamine receptor (Homo sapiens) (UniProt P35462); assay: qHTS of D3 Dopamine Receptor Antagonist: qHTS; conditions: D3R cells, DiscoveRx beta-arrestin luminescence, antagonist mode; hits give low values
Outline: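 Cells expressing the human receptor were seeded at 1500 cells/well, incubated overnight at 37 degrees C in 5% CO2, then exposed to library compounds with dopamine controls for 90 minutes at 37 degrees C before luminescent detection.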
On the % scale 0 is the no-effect control and ±100 the full control effect.

D(3) dopamine receptor (Homo sapiens), sequence (P35462 whole entry, looked up): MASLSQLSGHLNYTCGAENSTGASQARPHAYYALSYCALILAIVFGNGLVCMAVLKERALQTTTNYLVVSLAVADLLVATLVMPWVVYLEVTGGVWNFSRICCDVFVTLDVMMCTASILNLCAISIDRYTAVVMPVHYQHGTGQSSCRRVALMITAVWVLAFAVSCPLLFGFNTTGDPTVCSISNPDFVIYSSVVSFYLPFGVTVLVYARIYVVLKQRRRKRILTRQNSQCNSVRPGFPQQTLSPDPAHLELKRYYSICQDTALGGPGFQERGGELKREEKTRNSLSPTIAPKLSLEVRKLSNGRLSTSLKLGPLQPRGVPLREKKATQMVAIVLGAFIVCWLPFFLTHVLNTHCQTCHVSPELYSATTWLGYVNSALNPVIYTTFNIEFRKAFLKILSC

| Structure (SMILES) | max response, negative = inhibition |
| --- | --- |
| CCN(CC)CCN(C)C(c1ccnc2ccccc12)c1nnnn1-c1ccc2c(c1)OCCO2 (stereo not drawn) | 0% (inactive) |
| COc1ccc(NC(=O)[C@H](NC(=O)[C@@H]2Cc3ccccc3CN2)c2ccccc2)cc1 | -97.8% (active) |
| Cc1nnc(SCC(=O)N/N=C/c2cn(-c3ccccc3)nc2-c2ccc(F)cc2)n1-c1ccccc1 | -52.1% (active) |
| COc1cccc(CN2CCN(Cc3ccc4cccc(F)c4n3)CC2CCO)c1 (stereo not drawn) | -65.2% (active) |
| CN(C)CCNc1ccc(-c2n[nH]c(=O)c3ccccc23)cc1[N+](=O)[O-] | -21.7% (inactive) |
| O=C(C(=O)N1CCC(c2ccccc2)CC1)c1ccccc1 | 11.8% (inactive) |
| C[C@H]1COc2cc(N3CCSCC3)ccc2S(=O)(=O)N1 | -22.5% (inactive) |
| CC1(C(=O)Nc2ccc3c(c2)OCCO3)CCN1C(=O)Cc1cc(F)ccc1F (stereo not drawn) | 26.4% (inactive) |
| CC1(C(=O)NCc2ccc(F)c(F)c2)Cc2c(-c3ccc4c(c3)OCO4)ccnc2O1 (stereo not drawn) | 19.2% (inactive) |
| Cc1ccc(NC(=O)CCN2CCc3ccccc3C2)cc1 | -94.8% (active) |
| CCCCCc1c(Cc2ccccc2)ncn1CCc1ccccc1OC | -13.9% (inactive) |
| Cc1ccccc1S(=O)(=O)NC(=O)C1(C)CCN1C(=O)Cc1ccc(Cl)cc1Cl (stereo not drawn) | -7.52% (inactive) |
| COc1ccc(-c2cc(NC=O)c3ncc(-c4cccc(C(=O)N(C)C)c4)n3c2)c(OC)c1 | -2.96% (inactive) |
| O=C(c1cccs1)N1C[C@H](n2cc(C3CC3)nn2)[C@@H](O)C[C@@H]1c1ccccc1 | -2.86% (inactive) |
| CCCNC(=O)C[C@@H]1CC[C@@H]2[C@H](COC[C@H](O)CN2C(=O)c2cc(Cl)cc(Cl)c2)O1 | 13.7% (inactive) |
| O=C(CN1CCN(S(=O)(=O)c2ccc(F)cc2)CC1)Nc1ccccc1F | 0% (inactive) |
| O=C(COc1ccc(Cl)cc1[N+](=O)[O-])N1CCCCC1 | -5.15% (inactive) |
| CSc1ncccc1C(=O)N1CCCC(Nc2ccc(F)c(F)c2)C1 (stereo not drawn) | 1.51% (inactive) |
| Cc1cc(S(=O)(=O)Nc2ccc(C(=O)NCC(c3ccco3)N3CCCC3)cc2)ccc1F (stereo not drawn) | 1.86% (inactive) |
| CCCCN1C(=O)C(CC(=O)NCc2cccs2)CC(C(=O)N2CCCCCC2)=C1C (stereo not drawn) | 0% (inactive) |
| COc1ccccc1NC(=O)CN1CCN(S(=O)(=O)c2ccc(Br)cc2)CC1 | -9.35% (inactive) |

| Structure (SMILES) | max response, negative = inhibition |
| --- | --- |
| CCOc1ccc(NC(=O)N2CC=C(n3c(=O)[nH]c4ccccc43)CC2)cc1 | -51.2% (active) |
| CCCCCCCCN1C(=O)[C@H](CC(=O)NCC23CC4CC(CC(C4)C2)C3)C[C@@]2(C(=O)OC)CCCCC=C12 | 9.16% (inactive) |
| COC(=O)CNC(=O)c1ccccc1[N+](=O)[O-] | 16.4% (inactive) |
| C=CS(=O)c1sc(Cl)c(N2CCOCC2)c1[N+](=O)[O-] (stereo not drawn) | -84.2% (active) |
| O=C(c1ccc(N2CCCC2=O)cc1)N1CCN(c2ccc(C(F)(F)F)cc2[N+](=O)[O-])CC1 | 29.2% (inactive) |
| COc1ccc(C(CNC(=O)c2cc(S(=O)(=O)Nc3cccc(C)c3)ccc2C)N2CCCC2)cc1 (stereo not drawn) | -25.7% (inactive) |
| CC1=C(C(=O)Nc2cccc(C(=O)NCC(C)c3ccccc3)c2)SCCO1 (stereo not drawn) | 104% (inactive) |
| Clc1nc(NC2CCCC2)nc(N2CCOCC2)n1 | 16.5% (inactive) |
| O=C(Nc1nccs1)C1CCCN1S(=O)(=O)c1cccc2cccnc12 (stereo not drawn) | -56.6% (active) |
| CN(CC(=O)NC1CCCCC1)S(=O)(=O)c1ccc(Br)s1 | -7.06% (inactive) |
| Cc1ccc(S(=O)(=O)N[C@H](CO)C(C)C)cc1 | -14.1% (inactive) |
| COc1cccc(/C=C/C(=O)Nc2ccc3c(c2)OCCO3)c1 | -6.81% (inactive) |
| O=S(=O)(c1ccc(OCC(O)CN2CCN(c3ccccc3Cl)CC2)cc1)N1CCOCC1 (stereo not drawn) | -73% (active) |
| COc1ccc(NC(=O)CCn2ccnc2)c(OC)c1 | -22.6% (inactive) |
| CCCNC(=O)C1(C)CCCN(Cc2c(C)nn(-c3ccccc3)c2C)C1 (stereo not drawn) | 19.2% (inactive) |
| O=C(Nc1ccccc1)N1CCC(C(=O)N2CCN(Cc3ccccc3)CC2)CC1 | 0% (inactive) |
| CCN1C(=O)/C(=C\N2CCN(c3cccc(Cl)c3)CC2)SC1=S | -22.6% (inactive) |
| O=C(CSc1nnnn1-c1ccccc1)NCc1ccco1 | -1.61% (inactive) |
| Fc1ccccc1CCNc1nnnn1-c1ccccc1 | -77.8% (active) |
| CCc1ccc(NC(=O)N2CCc3ccccc3C2)cc1 | -11% (inactive) |
| COc1ccc(NCCc2ccccn2)cc1 | 1.2% (inactive) |

| Structure (SMILES) | max response, negative = inhibition |
| --- | --- |
| O=C(c1ccc(C(F)(F)F)cc1)N1CCC(=O)N([C@H](COCc2ccccc2)Cc2ccccc2)CC1 | -26.4% (inactive) |
| N=C(N)SCc1cccc2ccccc12 | -51.3% (active) |
| COc1ccc(OC)c(C(O)c2ncc(-c3cccc(C(F)(F)F)c3)[nH]2)c1 (stereo not drawn) | -26% (inactive) |
| O=C(CN1CCN(C(=O)c2cccc(F)c2)CC1)Nc1ccccc1F | 137% (inactive) |
| COc1ccc2[nH]c3c(c2c1)CCN1C(=O)C(CC(=O)NCCCN(C)C)C[C@H](C(=O)N2CCOCC2)[C@@]31CCC1CCCC1 (stereo partly drawn) | 37% (inactive) |
| COc1ccccc1CNC(=O)c1cc(-c2cc(Cl)ccc2C)n[nH]1 | 3% (inactive) |
| Cc1ccc(-c2nc3c(Cl)cc(C(F)(F)F)cn3c2Cc2cccc(Cl)c2)cc1 | 50.6% (inactive) |
| COc1ccc(Cl)cc1-c1cc(C(=O)Nc2cc(OC)c(OC)c(OC)c2)[nH]n1 | 106% (inactive) |
| COc1ccc(CCCNC(=O)C2Cc3c(-c4cccc(C(N)=O)c4)ccnc3O2)cc1 (stereo not drawn) | 2.06% (inactive) |
| O=C(NCC(O)c1nc2ccccc2[nH]1)c1ccc(Br)cc1 (stereo not drawn) | -3.7% (inactive) |
| COc1nc(NC2CCCCC2)nc(N2CCCCCC2)n1 | -62.8% (active) |
| COc1ccc(C(C(=O)NCc2ccccc2)n2c(=O)c(-c3ccccc3)nc3ccccc32)cc1 (stereo not drawn) | -3.74% (inactive) |
| O=C(CCS(=O)(=O)c1cccc2nsnc12)N1CCN(c2ccccc2F)CC1 | 1.65% (inactive) |
| COc1ccc(C(C)(O)c2nc(-c3ccc(C)c(C)c3)cs2)cc1 (stereo not drawn) | -20.6% (inactive) |
| Cc1nonc1C(=O)N/N=C/c1ccc(O)cc1 | 20.2% (inactive) |
| O=C1Nc2ccccc2-n2nnnc2C1N1CCN(c2cccc(C(F)(F)F)n2)CC1 (stereo not drawn) | 11.4% (inactive) |
| Cc1ccc(-c2cnc(C(O)c3cccc(C)c3C)[nH]2)cc1 (stereo not drawn) | -20.7% (inactive) |
| C[C@H]1CN([C@@H](C)CO)S(=O)(=O)c2ccc(Br)cc2O[C@H]1CN(C)C(=O)c1cnccn1 | -8.27% (inactive) |
| CC1CCCN(CC(=O)Nc2cc(Cl)ccc2Oc2ccccc2)C1 (stereo not drawn) | 0.948% (inactive) |
| Cc1cc(C)n(-c2nnc(N3CCN(c4ccccc4)CC3)nn2)n1 | -8.33% (inactive) |
| CC(C)c1cc(C(=O)N/N=C/c2ccoc2)c(O)c(C(C)C)c1 | -60.7% (active) |

| Structure (SMILES) | max response, negative = inhibition |
| --- | --- |
| COc1ccccc1/C=C/CN1CCC(CO)(Cc2ccccc2)CC1 | -76.1% (active) |
| Cc1ccc(S(=O)(=O)N2CCN(C)CC2)cc1 | 7.28% (inactive) |
| CCCNC(=O)C1(C)CCCN(C(=O)c2oc3ccccc3c2C)C1 (stereo not drawn) | -13.3% (inactive) |
| COc1ccc(-c2cc(NC=O)c3ncc(-c4cc(OC)c(OC)c(OC)c4)n3c2)c(OC)c1 | 36.6% (inactive) |
| O=C(Nc1sc2c(c1C(=O)O)CCC2)c1ccccc1F | -1.53% (inactive) |
| Cc1cccc(N(C(=O)Cn2nnc(-c3ccc(C)o3)n2)C(C(=O)NC2CCCC2)c2ccncc2)c1 (stereo not drawn) | 12.8% (inactive) |
| COc1ccc(C)cc1N(C(=O)Cn1nnc(-c2ccc(C)o2)n1)C(C(=O)NC1CCCC1)c1ccncc1 (stereo not drawn) | -57.8% (active) |
| O=C(NC(=S)N1CCN(Cc2ccccc2)CC1)c1ccccc1 | -1.99% (inactive) |
| CCN(CCN(C)C)C(=O)c1ccc2nc(C)c(N(C)C(=O)CCc3ccccc3)n2c1 | 14.8% (inactive) |
| COc1ccc(Cl)cc1NC(=O)CN(C)C(=O)c1cn(-c2ccccc2)nc1-c1cccs1 | 0.189% (inactive) |
| COC(=O)[C@]12CCCCC=C1N(Cc1ccc3c(c1)OCO3)C(=O)[C@H](CC(=O)NCc1cccs1)C2 | 3.72% (inactive) |
| COc1ccccc1-c1sc2ccccc2c1-c1ccc(Br)nc1 | -14.1% (inactive) |
| Cc1cccc(N2C(=O)N3[C@H](c4ccc(F)cc4)[C@@H]4C(=O)N(C5CCCCC5)C(=O)[C@@H]4[C@]3(Cc3ccccc3)C2=O)c1 | -58.6% (active) |
| CC[C@]12c3[nH]c4ccc(Cl)cc4c3CCN1C(=O)[C@@H](CC(=O)NCCN1CCOCC1)C[C@@H]2C(=O)N1CCN(C(=O)C2CC2)CC1 | 6.27% (inactive) |
| CCOCCCNCc1cc(Br)ccc1OCC | 4.27% (inactive) |
| CCOC(=O)c1cc2cc(OC)ccc2n1C1CCN(C)CC1 | -92.9% (active) |
| CC1(C(=O)Nc2cccc3cccnc23)CCN1C(=O)CCC1CCCC1 (stereo not drawn) | 0% (inactive) |
| COc1ccc(OC)c(NC(=O)CC(Cc2ccccc2OC)C(=O)O)c1 (stereo not drawn) | 2.31% (inactive) |
| OC[C@@H]1CN(C2CCCC2)C[C@H](n2cnc3c(NC4CCC4)ncnc32)O1 | -7.86% (inactive) |
| COCOCCn1cc(CN2CCS(=O)(=O)N(Cc3ccc(-c4ccccc4)cc3)C(CC(C)C)C2=O)nn1 (stereo not drawn) | 13% (inactive) |
